The results in this text go back to PubChem BioAssay.

“And” between values parts separate entries of the source, which are not always exact repeats. Identical values can stand only once.

This assay is described as follows: sensitizers of A549 cells to miR-34 induction, primary screen, imaging, A549 dox-inducible miR-34, nuclei and caspase counts (AID 1347080). Also: test concentration not given here. The following applies: A549 miR-34 inducible, Hoechst nuclei count, 48 h; measured here: relative caspase fold change +Dox/-Dox.
With `C[C@]12C=CC(=O)C=C1CCC1C2[C@@H](O)C[C@@]2(C)C1CC[C@]2(O)C(=O)COP(=O)(O)O` (stereo not given in full), the fold change was determined as 1.09.

On to `CC(C)OC(=O)CCC/C=C\C[C@@H]1[C@@H](/C=C/C(O)COc2cccc(C(F)(F)F)c2)[C@H](O)C[C@@H]1O` (stereo not given in full), for which the fold change was determined as 1.12. As to `CC12CCC3c4ccc(O)cc4CCC3C1C[C@H](O)[C@@H]2O` (stereo not given in full), the fold change was 0.736. Turning to `CC(C)(CO)C(O)C(=O)NCCC(=O)NCCSSCCNC(=O)CCNC(=O)C(O)C(C)(C)CO` (stereo not given), the fold change worked out at 0.786. For `COc1cc(O)cc(C(=O)c2ccccc2)c1S(=O)(=O)O`, the fold change is 0.886. Consider `NCCCC(N)C(=O)O` (stereo not given), for which the fold change is 0.95. To `N[C@@H](CO)c1ccccc1` belongs 0.434. With `CC(=O)Oc1cc2c(s1)CCN([C@H](C(=O)C1CC1)c1ccccc1F)C2`, the fold change stood at 0.716. As to `Cc1oc(=O)oc1CN1CCN(c2cc3c(cc2F)c(=O)c(C(=O)O)c2n3C(C)C2)CC1` (stereo not given), the fold change was determined as 0.87. To `O=C(O)c1ccccc1-c1c2cc(I)c(=O)c(I)c-2oc2c(I)c(O)c(I)cc12` belongs 0.976; to `NC(N)=NCCCC(N)C(=O)O` (stereo not given), 0.933.

For the compound `Cc1cc(=O)c(C(=O)N[C@@H](C(=O)N[C@@H]2C(=O)N3C(C(=O)O)=C(CSc4nnnn4C)CSC23)c2ccc(O)cc2)c[nH]1` (stereo not given in full), the fold change amounted to 0.887.

`CC1(C)O[C@@H]2CC3C4CCC5=CC(=O)C=C[C@]5(C)C4[C@@H](O)C[C@]3(C)[C@]2(C(=O)CO)O1` (stereo not given in full): the fold change worked out at 1.01. Take `C=C(C)C1CC=C(C)CC1` (stereo not given): the fold change came out at 1.07. To `NC(=O)C1CCCN1C(=O)C(Cc1cnc[nH]1)NC(=O)C1CCC(=O)N1` (stereo not given) belongs 0.922. For the compound `OC[C@@H](O)[C@H](O)[C@@H](O)[C@H](O)CO`, the fold change amounted to 0.862. Take `COc1nc(N)nc2c1ncn2C1O[C@H](CO)[C@@H](O)[C@@H]1O` (stereo not given in full): the fold change was found to be 0.801. In the case of `Nc1nc(NC2CC2)c2ncn(C3C=C[C@@H](CO)C3)c2n1` (stereo not given in full), the fold change turned out to be 0.706.

As for `CCN(CC)C(=O)C1(c2ccccc2)CC1CN` (stereo not given), the fold change was determined as 0.893. `Cc1cc(CC(C)CC(C)(C)C)n(O)c(=O)c1` (stereo not given) (tested in a mixture with another compound): the fold change was 0.741 and 0.825. On to `CC1/C=C/C=C/C=C/C=C/C=C/C=C/C=C/C(O[C@@H]2O[C@H](C)[C@H](O)[C@@H](O)[C@@H]2N)CC(O)C(C(=O)O)C(O)CC(=O)CC(O)CC(O)CC(O)CC(=O)CCCC(=O)CC(=O)OC1C(C)CC(C)C(O)CC(=O)c1ccc(N)cc1` (stereo not given in full), for which the fold change was 1.31.

Consider `CCCC[C@@H](CC)COC(=O)C(C#N)=C(c1ccccc1)c1ccccc1`, for which the fold change came out at 0.819. Take `O=C1c2c(O)cccc2[C@@H](O[C@@H]2O[C@H](CO)[C@H](O)[C@@H](O)[C@H]2O)c2cc(CO)cc(O)c21`: the fold change is 0.87.

Take `Cc1cc2nc3c(=O)[nH]c(=O)nc-3n(C[C@@H](O)[C@@H](O)[C@@H](O)COP(=O)(O)O)c2cc1C`: the fold change came out at 1.15. For the compound `C#C[C@]1(O)CCC2C3CCc4cc(OC5CCCC5)ccc4C3CC[C@@]21C` (stereo not given in full), the fold change worked out at 0.977. Consider `CSCC[C@H](NC(=O)[C@H](Cc1c[nH]c2ccccc12)NC(=O)[C@H](C)NC(=O)OC(C)(C)C)C(=O)N[C@@H](CC(=O)O)C(=O)N[C@@H](Cc1ccccc1)C(N)=O`, for which the fold change was 0.82. As for `C[C@]12CCC(=O)C=C1[C@@H]1C[C@@H]1C1C2CC[C@@]2(C)C1[C@@H]1C[C@@H]1[C@@]21CCC(=O)O1` (stereo not given in full), the fold change came out at 0.868.

In the case of `COc1c(O)cc2c(c1O)[C@H]1O[C@H](CO)[C@@H](O)[C@H](O)[C@@H]1OC2=O`, the fold change stood at 0.886. Then `CC(C)(O)c1ccccc1CC[C@@H](SC1(CC(=O)O)CC1)c1cccc(/C=C/c2ccc3ccc(Cl)cc3n2)c1`, with 0.641; and `CC(C)C/C=C/C=C\C(=O)N[C@@H](CC(N)=O)C(=O)N[C@@H]1C(=O)N[C@H](c2ccc(O)cc2)C(=O)N[C@H](CCCN)C(=O)N[C@H]([C@H](C)O)C(=O)N[C@@H](c2ccc(O)cc2)C(=O)N[C@H](c2ccc(O)cc2)C(=O)N[C@@H]([C@H](C)O)C(=O)N[C@@H](Cc2ccccc2)C(=O)N[C@H](CCCN)C(=O)N[C@@H](c2ccc(O[C@@H]3O[C@H](CO)[C@H](O)[C@@H](O)[C@@H]3O[C@@H]3O[C@H](CO)[C@@H](O)[C@H](O)[C@H]3O)cc2)C(=O)NC(C(C)O)C(=O)N[C@@H](c2ccc(O)cc2)C(=O)NCC(=O)N[C@@H](CC(C)C)C(=O)N[C@H](C)C(=O)N[C@@H](c2ccc(O)c(Cl)c2)C(=O)O[C@@H]1C(N)=O` (stereo not given in full), with 0.946; and `O=C1SCN(Cc2ccccc2)CN1Cc1ccccc1`, with 0.637. With `CC(=O)[C@H]1CCC2C3CC=C4C[C@@H](OC(=O)CCC(=O)O)CC[C@]4(C)C3CC[C@@]21C` (stereo not given in full), the fold change is 0.914. Regarding `NC(=O)c1ncn(C2O[C@H](CO)[C@@H](O)[C@H]2O)c1N` (stereo not given in full), the fold change is 0.793. Then `CO/N=C(/C(=O)N[C@@H]1C(=O)N2C(C(=O)OCSC(=O)c3ccco3)=CCS[C@H]12)c1csc(N)n1`, with 0.846; and `CC(=O)[C@@]12O[C@](C)(c3ccccc3)O[C@@H]1CC1C3CCC4=CC(=O)CC[C@]4(C)C3CC[C@@]12C` (stereo not given in full), with 1.15. Consider `CC(=O)c1ccc2c(c1)Sc1ccccc1N2CCCN1CCN(CCO)CC1`, for which the fold change amounted to 0.758.

Regarding `CO/N=C(/C(=O)NC1C(=O)N2C(C(=O)O)=C(CSc3nnnn3C)CSC12)c1csc(N)n1` (stereo not given), the fold change was 0.695. `O=c1[nH]c(=O)n([C@H]2C[C@H](O)C(CO)O2)cc1I` (stereo not given in full): the fold change was 0.724. As for `CC(=O)OC1CC2CCC1(C)C2(C)C` (stereo not given), the fold change was determined as 0.766. On to `C[C@@H]1CC2C3CCC4=CC(=O)C=C[C@]4(C)[C@@]3(F)[C@@H](O)C[C@]2(C)[C@H]1C(=O)CO` (stereo not given in full), for which the fold change was 0.943 and 1.01.
